# Screens deposited in PubChem BioAssay by National Center for Advancing Translational Sciences (NCATS).
# LASV entry inh: Lassa virus entry inhibition | Lassa virus pseudotype entry inhibition, cell reporter | Potency, µM (series often up to 37.9 µM), for inactives: top-dose activity change, negative = inhibition, most hits filed as inhibitors | hit rate 1.2% among 300,000 | AID 540256; calls by dose curve; tested in HEK293 cells; note: potency is the fitted concentration of half-maximal effect; % is set by controls: 0 for no effect and ±100 for the full control effect; nearly all actives have a fitted effect of over 50% in size
# CHX counter: counter-screen hit for Shiga toxin inhibitors, cycloheximide. cell reporter, cycloheximide protein synthesis inhibition counterscreen. max response, %. hit rate 12% among 300,000. AID 2314; in the data active = max response mostly above about 13%, no sharp cut-off; inactive = mostly below about 14%; note: read at 38.3 µM for the half of the compounds with a filed dose; 0% is about no effect
# Shiga toxin inh: inhibitors of Shiga toxin in Vero cells; Vero cells, Shiga toxin protein synthesis inhibition reporter; inhibition, % at 38.7 µM; hit rate 9.2% among 290,000; AID 2315; in the data active = inhibition mostly above about 28%, no sharp cut-off; inactive = mostly below about 43%; note: 0% is about no effect
# MARV entry inh: blocks Marburg virus binding to or entry into cells | Marburg virus pseudotyped entry inhibition, cell reporter | AID 540276 | Potency, µM (highest dose often 37.8 µM), for the others: at the top dose activity change, negative = inhibition, hits mostly inhibitors | hit rate 1.8% among 300,000; calls by dose curve; tested in HEK293 cells; note: potency is the fitted concentration of half-maximal effect; % is set by controls: 0 for no effect and ±100 for the full control effect
# HCV inh: HCV inhibition. Huh7.5.1 HCVcc-Cre infection, luciferase reporter, 44 h. Potency, µM (top dose mostly 41.8 µM), for the others: at the highest dose activity change, negative = inhibition, usual class: inhibitors. hit rate 3.4% among 340,000; active = well fitted inhibition curve with a large enough effect; inconclusive = small, poorly fitted or top-dose-only effect, or another doubt; inactive = no such curve, though single readings can be large or run the other way; note: potency is the fitted concentration of half-maximal effect; % is set by controls: 0 for no effect and ±100 for the full control effect
#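 After 44 h co-culture of compound, cells and HCVcc-Cre (~0.5 moi), substrate is added for 15 min at room temperature and luciferase measured over 15 sec. Cells were seeded at 1,000/well and pre-cultured 4 h.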
# FMDV inh: antivirals against foot and mouth disease virus; FMDV antiviral cell-based qHTS; Potency, µM (series often up to 57.9 µM), for the others: at the top dose activity change, negative = inhibition, actives largely listed as inhibitors; hit rate 1.2% among 410,000; AID 1159524; calls by dose curve; tested in HEK293T cells; note: read-out not given here; potency is the fitted concentration of half-maximal effect; % is set by controls: 0 for no effect and ±100 for the full control effect; nearly all actives have a fitted effect of over 45% in size
# * = called active by the depositor; ? = inconclusive; nt = no result shown; + = active, no number; [ ] = another dose, or the depositor's remark. In the library only some 13% were active in any assay of this set; here they are far more common.
SMILES,LASV entry inh,CHX counter,Shiga toxin inh,MARV entry inh,HCV inh,FMDV inh
NC(=O)c1ccccc1NC(=O)CN1CCN(Cc2ccccc2)CC1,nt,11.7,-4.0,nt,2.7%,-18.5%
O=C(Nc1ccc2c(c1)OCO2)c1cc(C2CCCCN2C(=O)c2ccc(Cl)cc2)on1 (stereo not given),nt,nt,nt,nt,nt,7.3%
COc1cccc(-c2nnc(NC(=O)c3cccs3)s2)c1,1.4%,11.6,14.1,?,13.3%,23.9%
COc1ccc(CNCCC(c2ccc(F)cc2)c2ccc(OC(C)C)cc2)cc1OC (stereo not given),?,-8.9,-10.1,?,?,-1.4%
COc1cc(NC(=O)Cn2cnc3sc(C)c(S(=O)(=O)N4CCOCC4)c3c2=O)cc(OC)c1OC,4.1%[46.1 µM],8.7,-12.1,-2.1%[46.1 µM],9.9%,-10.2%
CCOC(=O)C(C)n1cnc2c(nnn2-c2ccc(OC)cc2)c1=O (stereo not given),15.4%,31.6*,85.7*,13.1%,4.2%,22.5%
COc1ccc(NC(=O)N2CCc3ccccc3C2)cc1,?,63.4*,78.5*,?,1.9%,40.0%
C[C@H]1CN([C@@H](C)CO)S(=O)(=O)c2ccc(Br)cc2O[C@@H]1CN(C)Cc1ccccc1,nt,nt,nt,nt,nt,0.0%
CCOC(=O)c1nn(-c2ccccc2)c(=O)cc1OCC(=O)Nc1cccc(OC)c1,7.8%,nt,nt,-29.9%,19.6%,-8.6%
COc1ccc2c(C#CCCO)c(-c3ccc(S(C)(=O)=O)cc3)sc2c1,nt,nt,nt,nt,?,-24.7%
CCOc1cccc(C(=O)NC(=S)Nc2ccccc2)c1,?,104.5*,141.2*,?,7.7%,17.5%
CC1(C)Cc2nc(N3CCCC3)c(C#N)cc2CO1,16.3%,-1.9,-7.4,5.9%[46.1 µM],12.0%,-14.0%
CC1CC1C(=O)NCCc1ccc(Cl)cc1 (stereo not given),25.9%,17.5,27.4,?,-1.6%,39.2%
O=C(N/N=C/c1cccc(OCc2ccccc2)c1)c1cccs1,4.8%,30.3*,75.0*,10.2%,3.5%,-0.5%
Cc1ccc(OCc2nc3ccccc3[nH]2)cc1,?,61.4*,56.5*,?,-30.0%,-13.7%
CCCCc1cc2c(c(NC(=O)CC)n1)c(=O)oc1ccccc12,-8.3%,6.0,-8.9,10.1%,4.5%,-5.8%
O=C1CCC(=O)N1OCCCOc1ccc2c(c1)CCC2,-5.0%,10.1*,0.5,0.3%,1.0%,20.6%
O=C(NCC(c1cccnc1)N1CCc2ccccc21)c1ccccc1Br (stereo not given),9.9%[46.1 µM],nt,nt,nt,nt,-20.3%
CC(=O)N(CCC(Cc1ccccc1)c1ccc2c(c1)OCO2)Cc1ccc(Cl)cc1 (stereo not given),?,4.1,0.3,?,11.2µM*,?
Cc1ccc(C(=O)Nc2nc3ccccc3n2CCN2CCCC2)cc1,9.6%,38.2*,103.6*,?,-1.9%,-4.8%
CCOC(=O)c1c(NC(=O)C(C)N2CCN(C(=O)c3ccco3)CC2)sc2c1CCCC2 (stereo not given),11.2µM*,18.8*,28.8,?,10µM*,?
Cc1cccc(N/N=C/c2ccc(C)s2)c1,nt,40.1*,80.0*,nt,-13.0%,61.8%
CCCCOCCCNc1ncnc2c1[nH]c1ccccc12,?,-2.5,-6.4,5.17µM*,8.91µM*,11.2µM*
COc1cccc2cc(CC(=O)c3cc(C)ccc3C)c(=O)oc12,nt,28.4*,71.3*,nt,?,15.0%
COc1cc(/C=N/n2cnnc2)ccc1OCCSc1ccc(C)cc1,15.8%,21.6*,33.5,-1.8%,14.2%,-8.6%
SMILES,LASV entry inh,CHX counter,Shiga toxin inh,MARV entry inh,HCV inh,FMDV inh
COc1ccc(S(=O)(=O)N2CCN(CCc3ccccc3)CC2)c(OC)c1,?,-0.2,-4.2,?,?,?
O=C1[C@H](Cc2ccccc2)NCCCC[C@@H](c2ccc(Cl)cc2)N1Cc1ccccc1,nt,nt,nt,nt,18.6%,0.0%
Nc1nnnn1/N=C/C(Br)=C/c1ccccc1,?,68.4*,176.3*,5.01µM*,10µM*,14.1µM*
CN(C(=O)c1ccc(OC2CCN(S(=O)(=O)N(C)C)CC2)cc1)C1CCCCC1,17.2%[46.1 µM],10.7,26.6,?,-3.1%,1.0%
O=C1NC(=S)NC(=O)C1=Cc1cccn1-c1ccc(O)cc1,nt,-3.5,30.8,nt,?,20µM*
CN(C)c1cccc(C(=O)OCC(=O)Nc2ccccc2Cl)c1,-12.8%,21.8,42.1*,?,-18.2%,-4.9%
O=C(NN=C1CCCC1)c1[nH]c2ccc(Br)cc2c1-c1ccccc1,?,-1.8,-2.1,8.91µM*,-11.0%,-13.2%
O=C(NC(=S)NNC(=O)c1cccs1)c1ccco1,-11.6%,29.1*,19.1,16.4%,?,11.4%
C=CCNCCOCCOc1ccccc1-c1ccccc1,nt,19.8*,96.9*,nt,-10.9%,-7.5%
COc1ccc(OCC(O)CN2CCC(CN3C(=O)c4cccc5cccc(c45)C3=O)CC2)cc1 (stereo not given),?,-1.9,11.0,4.47µM*,?,-15.9%
COc1c2ccoc2nc2c(OC)cccc12,17.0%,16.4,44.5*,6.5%,11.6%,nt
Cc1ccc(-c2nn(-c3ccccc3)cc2C=C2C(=O)CC(C)(C)CC2=O)cc1,-1.4%,-3.0,9.5,-21.9%,-22.9%,-75.4%
COc1ccc(-c2cc3ccccc3c(=O)o2)cc1,nt,nt,nt,nt,nt,-4.0%
CCOc1ccc(S(=O)(=O)c2c(C(=O)c3ccc(C)c(C)c3)cnc3ccccc23)cc1,nt,nt,nt,-13.0%[46.1 µM],nt,-22.5%
O=C(CSc1ncccn1)NCc1ccc(Cl)cc1,0.4%,48.8*,73.3*,29.7%,3.3%,0.0%
CC(C)c1nn2c(=O)cc(COC(=O)c3ccccc3NC(=O)COc3ccccc3)nc2s1,28.6%[46.1 µM],nt,nt,nt,nt,12.9%
Cc1cccc(-n2cc(-c3ccccc3)c3c(NC4CCCC4)ncnc32)c1,-22.8%[46.1 µM],nt,nt,nt,nt,-26.8%
O=C(NNc1nc2cc3c(cc2s1)OCO3)c1cccc(F)c1,14.4%,60.8*,+,?,5.0%,29.0%
O=C1NC(=O)N(CCc2ccc(F)cc2)C(=O)/C1=C/c1ccco1,-13.1%,3.5,17.3,22.4%[46.1 µM],24.8%,-14.0%
CCN(CCn1cccn1)C(=O)CC1C(=O)NCCN1Cc1cc(OC)cc(OC)c1 (stereo not given),nt,5.8,10.0,nt,17.3%,-18.5%
O=C(N/N=C\c1ccc(-c2ccccc2[N+](=O)[O-])o1)C1COc2ccccc2O1 (stereo not given),1.2%,-6.9,-14.2,?,1.8%,-13.8%
COc1ccc(Nc2nc(C)cc(-c3cc(-c4ccccc4)on3)n2)cc1,nt,nt,nt,nt,7.1%,-8.0%
Cc1c(Cl)cccc1NC(=S)NCCc1ccc(C(F)(F)F)cc1,?,-2.6,-3.8,10µM*,11.2µM*,-22.3%
